PubChem BioAssay AID1159580 (chemical genetic matrix, 2015)
Among all 5,500 compounds or so, about 2,000 (36%) were called active. Another 18% or so got no clear call; they are omitted. Rule as the data show it: active = normalized growth mostly below about 0.91 (no sharp cut-off); inconclusive = no clear call, values can overlap the other calls; inactive = mostly above about 0.92. This is one part of the list.

Assay: chemical genetic growth profiling, strain panel (AID 1159580);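 also: tested at 20 µM; growth read once vehicle control cultures reached saturation at 30 °C; 1 = growth at the plate median or of vehicle wells; lower values mean less growth of the strain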
Details: growth OD

Measured: normalized growth

FC(F)(F)c1cccc(N2CCNCC2)c1
inactive: S. cerevisiae deletion strains, locus YJL187C, strain SWE1, active compounds read low 0.999 | S. cerevisiae deletion strains, locus YJR043C, strain POL32, active compounds read low 1 | S. cerevisiae deletion strains, locus YJR075W, strain HOC1, active compounds read low 0.958 | S. cerevisiae deletion strains, locus YKL009W, strain mrt4, active compounds read low 1 | S. cerevisiae deletion strains, locus YKL068W, active compounds read low 0.997 | S. cerevisiae deletion strains, locus YKL085W, strain MDH1 (second series), active compounds read low 0.995 | S. cerevisiae deletion strains, locus YKL085W, strain MDH1, active compounds read low 0.995 | S. cerevisiae deletion strains, locus YKL160W, strain elf1, active compounds read low 0.988 | S. cerevisiae deletion strains, locus YKL190W, strain CNB1, active compounds read low 1.01 | S. cerevisiae deletion strains, locus YKR001C, strain vps1, active compounds read low 0.992 | S. cerevisiae deletion strains, locus YKR026C, strain gcn3, active compounds read low 1 | S. cerevisiae deletion strains, locus YKR091W, strain srl3, active compounds read low 0.997 | S. cerevisiae deletion strains, locus YLL001W, strain dnm1, active compounds read low 0.982 | S. cerevisiae deletion strains, locus YLL026W, active compounds read low 0.991 | S. cerevisiae deletion strains, locus YLL041C, strain sdh2, active compounds read low 1 | S. cerevisiae deletion strains, locus YLR027C, strain aat2, active compounds read low 0.993 | S. cerevisiae deletion strains, locus YLR039C, strain RIC1, active compounds read low 1.04 | S. cerevisiae deletion strains, locus YLR058C, strain SHM2, active compounds read low 1.01 | S. cerevisiae deletion strains, locus YLR102C, strain apc9, active compounds read low 0.984 | S. cerevisiae deletion strains, locus YLR221C, strain rsa3, active compounds read low 0.993 | S. cerevisiae deletion strains, locus YLR258W, strain gsy2, active compounds read low 0.981 | S. cerevisiae deletion strains, locus YLR262C, strain YPT6 (second series), active compounds read low 0.981 | S. cerevisiae deletion strains, locus YLR262C, strain YPT6, active compounds read low 0.991 | S. cerevisiae deletion strains, locus YLR268W, strain sec22, active compounds read low 0.993 | S. cerevisiae deletion strains, locus YLR320W, strain mms22, active compounds read low 0.968 | S. cerevisiae deletion strains, locus YLR330W, strain CHS5, active compounds read low 1 | S. cerevisiae deletion strains, locus YLR342W, strain FKS1 (second series), active compounds read low 0.937 | S. cerevisiae deletion strains, locus YLR342W, strain FKS1, active compounds read low 0.997 | S. cerevisiae deletion strains, locus YLR357W, strain rsc2, active compounds read low 0.989 | S. cerevisiae deletion strains, locus YLR370C, strain arc18, active compounds read low 1.01 | S. cerevisiae deletion strains, locus YLR371W, strain rom2, active compounds read low 0.98 | S. cerevisiae deletion strains, locus YLR384C, strain iki3, active compounds read low 0.975 | S. cerevisiae deletion strains, locus YLR418C, strain cdc73, active compounds read low 0.992 | S. cerevisiae deletion strains, locus YML016C, strain PPZ1, active compounds read low 1.01 | S. cerevisiae deletion strains, locus YML032C, strain rad52, active compounds read low 0.965 | S. cerevisiae deletion strains, locus YML120C, strain ndi1, active compounds read low 0.999 | S. cerevisiae deletion strains, locus YML124C, strain tub3, active compounds read low 0.991 | S. cerevisiae deletion strains, locus YMR058W, strain fet3, active compounds read low 1.01 | S. cerevisiae deletion strains, locus YMR078C, strain ctf18, active compounds read low 0.986 | S. cerevisiae deletion strains, locus YMR125W, strain sto1, active compounds read low 0.968 | S. cerevisiae deletion strains, locus YMR129W, active compounds read low 1.01 | S. cerevisiae deletion strains, locus YMR205C, strain PFK2, active compounds read low 0.965 | S. cerevisiae deletion strains, locus YMR223W, strain ubp8, active compounds read low 0.981 | S. cerevisiae deletion strains, locus YMR231W, strain pep5, active compounds read low 0.999 | S. cerevisiae deletion strains, locus YMR263W, strain SAP30, active compounds read low 0.999 | S. cerevisiae deletion strains, locus YMR307W, strain GAS1, active compounds read low 0.996 | S. cerevisiae deletion strains, locus YNL067W, strain RPL9B, active compounds read low 1.01 | S. cerevisiae deletion strains, locus YNL071W, strain lat1, active compounds read low 0.996 | S. cerevisiae deletion strains, locus YNL153C, strain GIM3, active compounds read low 1.01 | S. cerevisiae deletion strains, locus YNL209W, strain ssb2, active compounds read low 0.994 | S. cerevisiae deletion strains, locus YNL233W, strain BNI4, active compounds read low 1 | S. cerevisiae deletion strains, locus YNL248C, strain rpa49, active compounds read low 1 | S. cerevisiae deletion strains, locus YNL250W, strain rad50, active compounds read low 1.01 | S. cerevisiae deletion strains, locus YNL271C, strain bni1, active compounds read low 0.978 | S. cerevisiae deletion strains, locus YNL298W, strain CLA4, active compounds read low 0.992 | S. cerevisiae deletion strains, locus YNL307C, strain MCK1, active compounds read low 0.992 | S. cerevisiae deletion strains, locus YNL322C, strain KRE1 (second series), active compounds read low 0.986 | S. cerevisiae deletion strains, locus YNR049C, strain mso1, active compounds read low 1.01 | S. cerevisiae deletion strains, locus YNR052C, strain pop2, active compounds read low 0.985 | S. cerevisiae deletion strains, locus YOL006C, strain TOP1, active compounds read low 1.04 | S. cerevisiae deletion strains, locus YOL012C, strain htz1 0.923 | S. cerevisiae deletion strains, locus YOL147C, strain pex11, active compounds read low 0.989 | S. cerevisiae deletion strains, locus YOR001W, strain rrp6, active compounds read low 0.985 | S. cerevisiae deletion strains, locus YOR061W, strain CKA2, active compounds read low 1.01 | S. cerevisiae deletion strains, locus YOR069W, strain VPS5, active compounds read low 1 | S. cerevisiae deletion strains, locus YOR070C, strain gyp1, active compounds read low 0.995 | S. cerevisiae deletion strains, locus YOR080W, strain dia2, active compounds read low 0.98 | S. cerevisiae deletion strains, locus YOR083W, strain WHI5, active compounds read low 1.03 | S. cerevisiae deletion strains, locus YOR106W, strain vam3, active compounds read low 1 | S. cerevisiae deletion strains, locus YOR136W, strain idh2, active compounds read low 0.987 | S. cerevisiae deletion strains, locus YOR144C, strain elg1, active compounds read low 0.983 | S. cerevisiae deletion strains, locus YOR184W, strain ser1, active compounds read low 1.03 | S. cerevisiae deletion strains, locus YOR265W, strain rbl2, active compounds read low 0.993 | S. cerevisiae deletion strains, locus YOR270C, strain vph1, active compounds read low 1.07 | S. cerevisiae deletion strains, locus YOR290C, strain snf2, active compounds read low 0.973 | S. cerevisiae deletion strains, locus YOR316C, strain cot1, active compounds read low 0.997 | S. cerevisiae deletion strains, locus YPL051W, strain arl3, active compounds read low 0.993 | S. cerevisiae deletion strains, locus YPL055C, strain LGE1, active compounds read low 1 | S. cerevisiae deletion strains, locus YPL078C, strain atp4, active compounds read low 1.01 | S. cerevisiae deletion strains, locus YPL106C, strain sse1, active compounds read low 0.947 | S. cerevisiae deletion strains, locus YPL240C, strain hsp82, active compounds read low 0.989 | S. cerevisiae deletion strains, locus YPR119W, strain clb2, active compounds read low 0.984 | S. cerevisiae deletion strains, locus YPR141C, strain kar3, active compounds read low 0.988 | S. cerevisiae deletion strains, locus YPR163C, strain tif3, active compounds read low 0.989 | S. cerevisiae deletion strains, locus YPR167C, strain met16, active compounds read low 0.988 | S. cerevisiae deletion strains, strain wtn01, active compounds read low 0.966 | S. cerevisiae strains, strain wild type, active compounds read low 1.01
